Reference: article PMC7862700, “An all-to-all approach to the identification of sequence-specific readers for epigenetic DNA modifications on cytosine”

Tests used:
Experiment in all cases: DAPPL (digital affinity profiling via proximity ligation, sequencing); 10 mM Tris-HCl pH 7.5, 50 mM NaCl, 1 mM DTT, 4% glycerol, room temperature, 30 min; GST-TFs on glutathione beads, 16-mer random dsDNA library, 0.1% formaldehyde crosslink after washing; high values mean tight binding
Details in all cases: protein: recombinant; tags: N-terminal GST; dsDNA, one strand shown
FEV = biological target: T1, FEV (Homo sapiens, UniProt Q99581 1-238)
T1 sequence: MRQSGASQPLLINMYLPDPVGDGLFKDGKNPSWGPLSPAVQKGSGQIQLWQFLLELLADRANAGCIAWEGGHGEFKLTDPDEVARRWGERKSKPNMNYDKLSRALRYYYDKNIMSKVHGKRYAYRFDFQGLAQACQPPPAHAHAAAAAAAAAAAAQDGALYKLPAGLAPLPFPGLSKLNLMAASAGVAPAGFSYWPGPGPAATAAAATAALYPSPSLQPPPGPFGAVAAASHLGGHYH
Procedure, shortened: (§1)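 Sequencing on an Illumina NextSeq500 followed washing, crosslinking with 0.1% formaldehyde, proximity ligation (BsaI/T4 ligase, 1 h, 37 °C) and PCR amplification of pools that had been incubated for 30 min at room temperature with 200 nmole of a random double-stranded 16-mer DNA library in Tris/NaCl/DTT/glycerol buffer. Each pool held DNA-barcoded human transcription factors, expressed in yeast as GST fusions and captured on glutathione beads, plus a tag-only sample. Binding signal is a hexamer's read frequency for a factor divided by its frequency in the tag-only sample.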

ETV5 = ETV5 (Homo sapiens, UniProt P41161 1-510)
Procedure, shortened: as §1

SPIC = biological target: T2, SPIC (Homo sapiens, UniProt Q8N5J4 1-248)
T2 sequence: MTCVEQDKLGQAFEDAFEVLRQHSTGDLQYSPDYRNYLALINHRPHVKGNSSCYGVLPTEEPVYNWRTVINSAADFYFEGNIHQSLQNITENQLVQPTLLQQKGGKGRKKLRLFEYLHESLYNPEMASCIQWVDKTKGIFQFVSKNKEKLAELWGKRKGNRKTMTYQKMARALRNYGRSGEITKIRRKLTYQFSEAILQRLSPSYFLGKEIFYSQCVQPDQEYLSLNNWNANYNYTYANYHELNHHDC
Procedure, shortened: as §1

ELF4 = ELF4 (Homo sapiens, UniProt Q99607 1-663)
Procedure, shortened: as §1

ELK4 = biological target: T3, ELK4 (Homo sapiens, UniProt P28324-2 1-405)
T3 sequence: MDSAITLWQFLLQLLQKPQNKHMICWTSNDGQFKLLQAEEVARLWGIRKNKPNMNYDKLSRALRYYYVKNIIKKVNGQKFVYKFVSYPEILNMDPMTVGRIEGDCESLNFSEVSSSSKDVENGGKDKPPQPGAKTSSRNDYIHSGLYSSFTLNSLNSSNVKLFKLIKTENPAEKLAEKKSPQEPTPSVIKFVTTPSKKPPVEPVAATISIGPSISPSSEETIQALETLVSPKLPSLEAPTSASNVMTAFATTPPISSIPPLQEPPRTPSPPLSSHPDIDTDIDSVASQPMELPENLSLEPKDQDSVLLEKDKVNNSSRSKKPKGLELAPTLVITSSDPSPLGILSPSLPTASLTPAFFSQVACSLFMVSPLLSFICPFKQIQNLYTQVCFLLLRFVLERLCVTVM
Procedure, shortened: as §1

ETV2 = biological target: T4, ETV2 (Homo sapiens, UniProt O00321 1-342)
T4 sequence: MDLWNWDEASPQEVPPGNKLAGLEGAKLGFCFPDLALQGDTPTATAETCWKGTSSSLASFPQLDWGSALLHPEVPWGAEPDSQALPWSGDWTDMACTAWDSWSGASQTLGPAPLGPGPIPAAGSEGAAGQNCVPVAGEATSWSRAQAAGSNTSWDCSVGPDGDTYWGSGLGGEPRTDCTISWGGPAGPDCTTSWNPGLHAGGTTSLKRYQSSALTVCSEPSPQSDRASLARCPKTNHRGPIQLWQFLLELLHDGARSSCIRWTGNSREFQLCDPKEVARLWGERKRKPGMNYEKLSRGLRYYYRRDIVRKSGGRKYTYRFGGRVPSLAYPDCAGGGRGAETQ
Procedure, shortened: as §1

ETV1 = ETV1 (Homo sapiens, UniProt P50549 1-477)
Procedure, shortened: as §1

ERF = biological target: T5, ERF (Homo sapiens, UniProt P50548 1-548)
T5 sequence: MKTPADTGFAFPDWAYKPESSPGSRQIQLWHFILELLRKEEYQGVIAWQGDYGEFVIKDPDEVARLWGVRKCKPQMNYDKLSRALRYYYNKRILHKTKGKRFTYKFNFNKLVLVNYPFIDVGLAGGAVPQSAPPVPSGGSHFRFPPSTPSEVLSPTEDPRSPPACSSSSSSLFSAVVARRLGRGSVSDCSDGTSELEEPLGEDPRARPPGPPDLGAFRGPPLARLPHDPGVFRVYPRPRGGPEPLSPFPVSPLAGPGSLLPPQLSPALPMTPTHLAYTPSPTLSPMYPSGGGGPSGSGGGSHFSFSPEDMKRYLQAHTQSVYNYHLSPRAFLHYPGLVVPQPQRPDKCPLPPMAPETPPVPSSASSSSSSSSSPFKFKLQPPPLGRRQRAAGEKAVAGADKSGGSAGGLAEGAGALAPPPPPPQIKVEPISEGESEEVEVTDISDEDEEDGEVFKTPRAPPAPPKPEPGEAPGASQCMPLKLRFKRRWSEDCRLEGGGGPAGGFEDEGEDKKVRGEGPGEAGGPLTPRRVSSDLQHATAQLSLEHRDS
Procedure, shortened: as §1

ETS2 = biological target: T6, ETS2 (Homo sapiens, UniProt P15036 1-469)
T6 sequence: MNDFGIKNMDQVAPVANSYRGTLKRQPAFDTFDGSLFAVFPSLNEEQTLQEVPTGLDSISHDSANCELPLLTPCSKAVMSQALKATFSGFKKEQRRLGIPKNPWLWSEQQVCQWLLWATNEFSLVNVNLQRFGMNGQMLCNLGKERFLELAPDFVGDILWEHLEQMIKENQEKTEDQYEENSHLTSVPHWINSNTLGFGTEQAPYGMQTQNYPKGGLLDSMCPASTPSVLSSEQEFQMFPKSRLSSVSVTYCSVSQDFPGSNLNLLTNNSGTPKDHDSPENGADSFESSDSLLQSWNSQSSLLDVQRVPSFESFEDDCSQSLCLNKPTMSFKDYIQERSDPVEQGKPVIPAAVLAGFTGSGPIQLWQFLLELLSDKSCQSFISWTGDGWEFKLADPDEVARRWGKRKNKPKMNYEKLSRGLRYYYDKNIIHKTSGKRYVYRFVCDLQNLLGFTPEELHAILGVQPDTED
Procedure, shortened: as §1

SPDEF = biological target: T7, SPDEF (Homo sapiens, UniProt O95238 1-335)
T7 sequence: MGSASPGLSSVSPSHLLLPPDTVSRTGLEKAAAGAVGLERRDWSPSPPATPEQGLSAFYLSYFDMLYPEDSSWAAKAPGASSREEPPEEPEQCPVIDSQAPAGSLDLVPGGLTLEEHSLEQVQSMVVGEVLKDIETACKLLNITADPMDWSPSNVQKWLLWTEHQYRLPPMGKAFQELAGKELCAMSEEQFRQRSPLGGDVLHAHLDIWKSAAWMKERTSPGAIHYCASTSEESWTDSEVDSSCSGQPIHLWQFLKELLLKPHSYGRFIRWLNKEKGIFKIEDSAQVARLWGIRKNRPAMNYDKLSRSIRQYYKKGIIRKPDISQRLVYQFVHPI
Procedure, shortened: as §1

ELF5 = biological target: T8, ELF5 (Homo sapiens, UniProt Q9UKW6-2 1-255)
T8 sequence: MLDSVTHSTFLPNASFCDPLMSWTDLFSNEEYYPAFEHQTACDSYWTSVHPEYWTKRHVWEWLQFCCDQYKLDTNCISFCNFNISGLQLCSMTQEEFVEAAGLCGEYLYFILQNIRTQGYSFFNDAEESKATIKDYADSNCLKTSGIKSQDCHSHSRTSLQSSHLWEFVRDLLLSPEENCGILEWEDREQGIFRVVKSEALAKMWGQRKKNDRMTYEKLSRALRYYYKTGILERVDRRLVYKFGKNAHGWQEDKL
Procedure, shortened: as §1

ETV3 = biological target: T9, ETV3 (Homo sapiens, UniProt P41162-2 1-143)
T9 sequence: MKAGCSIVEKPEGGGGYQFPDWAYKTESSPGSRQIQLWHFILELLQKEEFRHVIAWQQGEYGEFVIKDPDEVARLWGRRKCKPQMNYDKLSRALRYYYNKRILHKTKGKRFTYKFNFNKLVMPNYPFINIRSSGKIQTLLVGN
Procedure, shortened: as §1

ETV6 = ETV6 (Homo sapiens, UniProt P41212 1-452)
Procedure, shortened: as §1

ETV3L = biological target: T10, ETV3L (Homo sapiens, UniProt Q6ZN32 1-361)
T10 sequence: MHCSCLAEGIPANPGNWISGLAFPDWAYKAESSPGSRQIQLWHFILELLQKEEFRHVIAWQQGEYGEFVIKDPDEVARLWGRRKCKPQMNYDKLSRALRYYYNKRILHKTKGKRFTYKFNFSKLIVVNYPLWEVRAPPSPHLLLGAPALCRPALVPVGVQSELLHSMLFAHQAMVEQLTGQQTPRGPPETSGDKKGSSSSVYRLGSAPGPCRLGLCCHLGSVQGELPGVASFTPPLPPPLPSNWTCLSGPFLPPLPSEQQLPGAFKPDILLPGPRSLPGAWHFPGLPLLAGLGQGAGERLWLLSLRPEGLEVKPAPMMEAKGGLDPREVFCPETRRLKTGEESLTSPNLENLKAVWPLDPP
Procedure, shortened: as §1

ETV7 = biological target: T11, ETV7 (Homo sapiens, UniProt Q9Y603 1-341)
T11 sequence: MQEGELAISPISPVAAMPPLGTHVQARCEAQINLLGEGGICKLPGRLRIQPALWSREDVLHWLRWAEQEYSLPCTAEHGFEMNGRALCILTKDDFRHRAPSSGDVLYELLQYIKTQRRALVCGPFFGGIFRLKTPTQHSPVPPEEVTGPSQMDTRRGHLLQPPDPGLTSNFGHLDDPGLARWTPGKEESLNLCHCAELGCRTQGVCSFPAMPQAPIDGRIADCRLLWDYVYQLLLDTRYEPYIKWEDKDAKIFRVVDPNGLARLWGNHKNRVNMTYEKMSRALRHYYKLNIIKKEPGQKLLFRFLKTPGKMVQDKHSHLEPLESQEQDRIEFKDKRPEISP
Procedure, shortened: as §1

Chain of ELF4 (Q99607 whole entry): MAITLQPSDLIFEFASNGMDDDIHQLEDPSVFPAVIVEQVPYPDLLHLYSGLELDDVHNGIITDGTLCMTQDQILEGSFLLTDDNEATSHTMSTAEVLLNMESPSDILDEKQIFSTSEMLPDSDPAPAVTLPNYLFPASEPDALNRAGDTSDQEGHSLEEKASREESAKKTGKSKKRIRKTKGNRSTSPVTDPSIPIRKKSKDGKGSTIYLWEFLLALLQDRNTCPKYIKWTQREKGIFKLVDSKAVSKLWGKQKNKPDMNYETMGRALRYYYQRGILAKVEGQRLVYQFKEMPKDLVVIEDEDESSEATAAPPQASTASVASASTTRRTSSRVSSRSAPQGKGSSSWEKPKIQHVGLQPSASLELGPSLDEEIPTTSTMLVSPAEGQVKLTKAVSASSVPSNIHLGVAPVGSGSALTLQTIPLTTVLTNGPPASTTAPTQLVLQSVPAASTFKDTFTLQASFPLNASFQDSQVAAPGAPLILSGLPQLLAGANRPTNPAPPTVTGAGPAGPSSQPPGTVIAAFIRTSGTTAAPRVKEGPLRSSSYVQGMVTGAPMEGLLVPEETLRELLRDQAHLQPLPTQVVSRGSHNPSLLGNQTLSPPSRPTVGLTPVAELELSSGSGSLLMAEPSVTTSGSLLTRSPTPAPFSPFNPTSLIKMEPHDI
Chain of ETV5 (P41161 whole entry): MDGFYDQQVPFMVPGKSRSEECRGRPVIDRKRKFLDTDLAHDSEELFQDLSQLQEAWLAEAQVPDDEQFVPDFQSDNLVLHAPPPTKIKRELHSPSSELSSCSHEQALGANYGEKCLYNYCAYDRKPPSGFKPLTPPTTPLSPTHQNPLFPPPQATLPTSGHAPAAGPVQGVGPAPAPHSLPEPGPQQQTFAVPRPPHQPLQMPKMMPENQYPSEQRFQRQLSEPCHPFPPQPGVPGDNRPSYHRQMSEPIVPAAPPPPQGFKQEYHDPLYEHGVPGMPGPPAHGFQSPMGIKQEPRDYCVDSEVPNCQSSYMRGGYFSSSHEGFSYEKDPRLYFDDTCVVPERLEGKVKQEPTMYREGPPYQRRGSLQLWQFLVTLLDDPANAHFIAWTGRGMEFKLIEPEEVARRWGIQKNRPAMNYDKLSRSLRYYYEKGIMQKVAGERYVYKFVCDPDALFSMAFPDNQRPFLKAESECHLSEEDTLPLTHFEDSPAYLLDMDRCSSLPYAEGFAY
Chain of ETV1 (P50549 whole entry): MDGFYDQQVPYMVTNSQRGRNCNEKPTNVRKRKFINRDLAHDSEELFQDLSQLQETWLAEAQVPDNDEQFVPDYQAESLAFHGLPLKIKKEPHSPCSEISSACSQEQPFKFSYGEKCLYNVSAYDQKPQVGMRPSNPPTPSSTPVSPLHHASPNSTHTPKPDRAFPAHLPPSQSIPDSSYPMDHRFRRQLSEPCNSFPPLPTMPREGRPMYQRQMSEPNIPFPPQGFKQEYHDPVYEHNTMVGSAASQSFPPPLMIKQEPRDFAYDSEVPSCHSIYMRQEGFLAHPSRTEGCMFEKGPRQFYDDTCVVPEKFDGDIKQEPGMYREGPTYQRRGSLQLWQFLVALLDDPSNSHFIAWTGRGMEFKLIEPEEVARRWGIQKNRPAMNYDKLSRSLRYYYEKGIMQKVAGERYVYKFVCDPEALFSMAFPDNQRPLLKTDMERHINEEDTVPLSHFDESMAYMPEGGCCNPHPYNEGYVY
Chain of ETV6 (P41212 whole entry): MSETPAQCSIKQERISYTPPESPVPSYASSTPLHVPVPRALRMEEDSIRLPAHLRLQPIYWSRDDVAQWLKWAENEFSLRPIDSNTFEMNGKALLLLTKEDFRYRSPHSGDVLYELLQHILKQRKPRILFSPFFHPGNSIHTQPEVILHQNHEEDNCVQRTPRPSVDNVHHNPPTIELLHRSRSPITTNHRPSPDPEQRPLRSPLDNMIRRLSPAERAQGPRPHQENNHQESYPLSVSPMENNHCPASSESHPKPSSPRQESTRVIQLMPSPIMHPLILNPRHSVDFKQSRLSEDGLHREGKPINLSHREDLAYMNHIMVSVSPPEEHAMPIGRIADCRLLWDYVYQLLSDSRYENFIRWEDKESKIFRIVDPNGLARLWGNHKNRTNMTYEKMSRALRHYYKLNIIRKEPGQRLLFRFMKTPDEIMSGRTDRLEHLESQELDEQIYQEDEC

| Sequence | binding signal (FEV) | binding signal (ETV5) | binding signal (SPIC) | binding signal (ELF4) | binding signal (ELK4) | binding signal (ETV2) | binding signal (ETV1) | binding signal (ERF) | binding signal (ETS2) | binding signal (SPDEF) | binding signal (ELF5) | binding signal (ETV3) | binding signal (ETV6) | binding signal (ETV3L) | binding signal (ETV7) |
| --- | --- | --- | --- | --- | --- | --- | --- | --- | --- | --- | --- | --- | --- | --- | --- |
| CGGTAT | 1.08 fold enrichment (6-mer frequency, TF over GST control) | 1.06 fold enrichment (6-mer frequency, TF over GST control) | 1.08 fold enrichment (6-mer frequency, TF over GST control) | 1.06 fold enrichment (6-mer frequency, TF over GST control) | 1.03 fold enrichment (6-mer frequency, TF over GST control) | 1.31 fold enrichment (6-mer frequency, TF over GST control) | 1.09 fold enrichment (6-mer frequency, TF over GST control) | 1.02 fold enrichment (6-mer frequency, TF over GST control) | 1.01 fold enrichment (6-mer frequency, TF over GST control) | 1.32 fold enrichment (6-mer frequency, TF over GST control) | 1.1 fold enrichment (6-mer frequency, TF over GST control) | 1.05 fold enrichment (6-mer frequency, TF over GST control) | 1.06 fold enrichment (6-mer frequency, TF over GST control) | – | – |
| ACGGCC | 1.06 fold enrichment (6-mer frequency, TF over GST control) | 1.14 fold enrichment (6-mer frequency, TF over GST control) | 1.03 fold enrichment (6-mer frequency, TF over GST control) | 1.15 fold enrichment (6-mer frequency, TF over GST control) | 1.06 fold enrichment (6-mer frequency, TF over GST control) | 1.01 fold enrichment (6-mer frequency, TF over GST control) | 1.05 fold enrichment (6-mer frequency, TF over GST control) | 1.02 fold enrichment (6-mer frequency, TF over GST control) | 1.1 fold enrichment (6-mer frequency, TF over GST control) | 1.17 fold enrichment (6-mer frequency, TF over GST control) | 1.02 fold enrichment (6-mer frequency, TF over GST control) | 1.13 fold enrichment (6-mer frequency, TF over GST control) | 1.08 fold enrichment (6-mer frequency, TF over GST control) | 1.13 fold enrichment (6-mer frequency, TF over GST control) | 1.13 fold enrichment (6-mer frequency, TF over GST control) |
